Results filed as inconclusive are left out. Activity calls are given as the source filed them. Calls follow the shape of the dose curve; as a rule, active = well fitted inhibition curve with a large enough effect; inconclusive = small, poorly fitted or top-dose-only effect; inactive = no such curve, though single readings can be large or run the other way. Where a SMILES comes first, the peptide text is derived from it. [ ]: non-standard residue; d: D form. pGlu = O=C1CC[C@@H](C(=O)O)N1
Assay: qHTS assay for measurement of the activity of small molecule inhibitors on Zika virus induced Caspase-3 activity in human iPSC derived neural progenitor cells (hNPCs) (AID 1224857); also: nearly all actives have a fitted effect of over 65% in size
Settings: hNPCs ZIKV-induced caspase-3/7, Caspase-Glo luminescence, 6 h; series mostly up to 45.7 µM; activity change, negative = inhibition: at the top concentration
Excerpt: National Center for Advancing Translational Sciences [NCATS]
Johns Hopkins University School of Medicine
Increase in the Caspase-3 activity indicates an activation of apoptosis cell death pathway caused by Zika virus infection in certain types of neuronal cells including human neural progenitor cells (hNPCs), astrocytes, and astrocytoma cell line (SNB-19). This cell-based caspase-3 activity assay measures the increased caspase-3 activity in the human iPSC derived neural progenitor cells (hNPCs) after a 6-hour Zika virus infection with a luminescence readout. A decrease in the luminescence signal in this assay by small molecule treatment indicates an inhibitory effect of that small molecule on the Zika virus induced caspase-3 activity that may correlate with its effect on reduction of Zika virus caused cell death.
The medium for hNPCs consists of DMEM/F12, N2 supplement (ThermoFisher, Cat.# 17502048), NEAA (ThermoFisher, Cat. # 11140050), 2 ug/ml heparin, 2 uM cyclopamine, and B27 (ThermoFisher, Cat. # 17504044). A Caspase-Glo 3/7 assay kit (catalog number G8092; Promega, Madison, WI) was used to detect caspase-3 activity induced by Zika virus infection in human cells. The reagent mixture was reconstituted as described in the protocol from the manufacturer. Polystyrene tissue culture treated and PDL coated white plates were obtained from Greiner Bio-One (Monroe, NC). Cells were seeded in 384- or 1536-well assay plates and cultured at 37 C with 5% CO2 for 16 to 20 hours. The typical cell seeding density in the 1536-well plate assay is 350 cells/well in 3 ul medium for hNPCs in tissue culture treated plates. Compounds were added to cells and incubated for one hour before addition of ZIKV solution to cells (2 FFU/cell). After incubation at 37 C with 5% CO2 for 6 hours, the reagent mixture of Caspase-Glo 3/7 assay kit was added to each well, followed by incubation at room temperature for 30 minutes. The luminescence intensity of the assay plates was measured using a ViewLux plate reader (PerkinElmer). Data were normalized by using the cell-containing wells without ZIKV as a negative control (0% induction of caspase 3/7 activity) and wells containing ZIKV infected cells (Caspase-3 activity induced) as a positive control (100% induction of caspase 3 activity). The percentage inhibitions of the increased Caspase-3 activity by small molecule inhibitors were then calculated.

| Compound | activity change, negative = inhibition |
| --- | --- |
| O=C(O)c1ccccc1Nc1cc(Cl)ccc1C(=O)O | -32.3% [at 20.5 µM] (inactive) |
| CC(=O)Oc1ccc(C2(c3ccc(OC(C)=O)cc3)Oc3ccccc3NC2=O)cc1 | -1.35% (inactive) |
| CN(C)CCCOC1(Cc2ccccc2)CCCCCC1 | 16.7% (inactive) |
| C[N+]1(CC2COC(c3ccccc3)(c3ccccc3)O2)CCCCC1 (stereo not given) | -9.17% [at 20.5 µM] (inactive) |
| C=CCOc1cc(Cl)ccc1C(=O)NCCN(CC)CC | 1.9% (inactive) |
| COc1ccc2nc(SCc3ncc(C)c(OC)c3C)[nH]c2c1 | 2.52% (inactive) |
| CCOC(=O)c1ccc(NC(=O)CN2CCCCC2)cc1 | 3.61% (inactive) |
| O=[N+]([O-])c1nccn1CO[C@@H](CO)[C@H](O)CO | -2.69% (inactive) |
| COc1ccc(/C(C)=C/C(=O)O)c(OC)c1 | 2.28% (inactive) |
| COC(=O)/C=C\C(=O)OC | 1.84% (inactive) |
| Cc1oc(-c2ccccc2)nc1CCC(=O)c1ccc(CC2SC(=O)NC2=O)cc1 (stereo not given) | 11.7% (inactive) |
| CC(C)C(=O)Nc1cccc(C(F)(F)F)c1 | -4.41% (inactive) |
| N[C@@H](Cn1ccc(=O)c(O)c1)C(=O)O | 25.9% (inactive) |
| NC(=O)NS(=O)(=O)c1ccc(Cl)cc1 | 10.8% (inactive) |
| CO[C@]1(NC(=O)CSC(F)F)C(=O)N2C(C(=O)O)=C(CSc3nnnn3CCO)CO[C@H]21 | -8.29% (inactive) |
| CCCCNc1ccc(C(=O)OCCN(CC)CC)cc1 | 7.56% (inactive) |
| COc1cc2c(cc1OC)C(=O)CC2 | -5.42% (inactive) |
| CCCCCCCCCCCCCCCC[n+]1ccccc1 | 1.23% (inactive) |
| O=C1NCCN1CCN1CCC(c2cn(-c3ccc(F)cc3)c3ccc(Cl)cc23)CC1 | 18.1% (inactive) |
| CCCCCCCCCCCCCCCCCCNC(=O)OC1CCN(C(=O)OC[C@H](COC(=O)N(Cc2cccc[n+]2CC)C(=O)c2ccccc2OC)OC)CC1 | -10.8% (inactive) |

| Compound | activity change, negative = inhibition |
| --- | --- |
| CC(C)OC(=O)c1cc2c(OCC(O)CNC(C)(C)C)cccc2[nH]1 (stereo not given) | 18.8% (inactive) |
| C/C(=N/NC(=O)c1ccncc1)C(=O)O | -4.33% (inactive) |
| CC(C)(C)NCC(O)COc1ccccc1OCC1CCCO1 (stereo not given) | 12% (inactive) |
| Oc1ccc(CCNCCCCCCNCCc2ccccc2)cc1O | 3.95% (inactive) |
| CO/N=C(/C(=O)N[C@@H]1C(=O)N2C(C(=O)OCOC(=O)C(C)(C)C)=C(C)CS[C@H]12)c1csc(N)n1 | -13.2% (inactive) |
| CC(C)(C)c1ccc(C(=O)CCCCl)cc1 | -2.04% (inactive) |
| CCC1(c2cnc[nH]2)Cc2ccccc2C1 | -5.6% (inactive) |
| C[N+]1(C)CCC(OC(=O)C(O)(c2ccccc2)C2CCCC2)C1 (stereo not given) | 1.76% (inactive) |
| O=C1CC2(CCCC2)CC(=O)N1 | 7.15% (inactive) |
| Cc1ncc([N+](=O)[O-])n1C | 1.56% (inactive) |
| CSc1ccc(/C=C2/C(C)=C(CC(=O)O)c3cc(F)ccc32)cc1 | -9.29% (inactive) |
| O=C(O)c1cn(C2CC2)c2cc(Cl)c(F)cc2c1=O | 11.5% (inactive) |
| CCOc1ncc(F)c(=O)[nH]1 | 25.3% (inactive) |
| COc1ccccc1N1CCN(CCN2C(=O)CC3(CCCC3)CC2=O)CC1 | 7.83% (inactive) |
| N[C@@H](Cc1cc(I)c(O)c(I)c1)C(=O)O | -2.94% (inactive) |
| CCOC(=O)NNc1nncc2ccccc12 | -1.3% (inactive) |
| CCNC(=O)[C@@H]1CCCN1C(=O)[C@H](CCCN=C(N)N)NC(=O)[C@H](CC(C)C)NC(=O)CNC(=O)[C@H](Cc1ccc(O)cc1)NC(=O)[C@H](CO)NC(=O)[C@H](Cc1c[nH]c2ccccc12)NC(=O)[C@H](Cc1cnc[nH]1)NC(=O)[C@@H]1CCC(=O)N1 ([pGlu]HWSYGLRP-NHEt) | 12.2% (inactive) |
| C1=CC2C3C=CC(C3)C2C1 (stereo not given) | 8.19% [at 92.8 µM] (inactive) |
| Cc1sccc1Br | -3.71% (inactive) |
| N#Cc1cc(NC(=O)C(=O)O)c(Cl)c(NC(=O)C(=O)O)c1 | 9.61% (inactive) |
